The values below come from PubChem BioAssay (NCATS).

Assay [1] relates to Zika virus NS2B-NS3 protease (linked construct). The experiment in a line: Primary screen NINDS Rhodamine qHTS for Zika virus inhibitors (AID 1347160). Further: nearly all actives have a fitted effect of over 55% in size. Further: potency means the concentration at half of the fitted maximal effect. In outline:
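Aprotinin served as in-plate control. Conditions: 25 nM linked NS2B-NS3, pH 8.0 Tris buffer, titrated compounds, 15 min preincubation and 15 min reaction with 1.5 microM Rhod110 substrate at room temperature.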
A general note: In qHTS, concentration-response curves come from the screen itself.

Assay [2] concerns the target Calcium and integrin-binding protein 1 (Homo sapiens) (UniProt Q99828). The experiment in a line: Primary qHTS for Identification of Calcium Integrin Binding Protein 1 (CIB1) Competitor (AID 1508620).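 Further: GST tagged CIB1 binding a fluorescein labelled alphaIIb integrin peptide tracer; top concentration of the series differs between compounds.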 Put shortly: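 CIB1-GST (1 uM final) and compound incubated 15 min at room temperature before adding FITC-alphaIIb peptide tracer (100 nM final). Competition for binding read by fluorescence polarization (ex 480, em 540) after another 15 min at room temperature.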

The nature of assay [3]: Primary qHTS for inhibitors of nuclear receptor binding SET domain protein 2 (NSD2) in an isogenic RCH-ACV NSD2 p.E1099K mutant (9B) (AID 1645876). Further: potency means the concentration at half of the fitted maximal effect; nearly all actives have a fitted effect of over 70% in size.
Assay [4] can be described thus: Primary qHTS for inhibitors of nuclear receptor binding SET domain protein 2 (NSD2) in an RCH-ACV wild type WT cells (2C) (AID 1645877). Further: potency means the concentration at half of the fitted maximal effect; nearly all actives have a fitted effect of over 70% in size.
In assay [5] the target is Glutathione peroxidase 1 (Homo sapiens) (UniProt P07203). As to the kind of experiment: Primary qHTS Assay for Inhibitors of Recombinant Selenoprotein Glutathione Peroxidase 1 (GPX1) (AID 1845191). Further: nearly all actives have a fitted effect of over 65% in size. Put shortly: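 NADPH consumption tracked by fluorescence at 340/450 nm between t=0 and t=15 min, room temperature. Final mix: 10 nM GPX1, 100 nM glutathione reductase, 1 mM GSH, 0.5 mM NADPH, 0.5 mM cumene hydroperoxide, 0.01% BSA; 30 min compound–enzyme preincubation.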
Sequence of Glutathione peroxidase 1 (Homo sapiens) (P07203 whole entry, looked up): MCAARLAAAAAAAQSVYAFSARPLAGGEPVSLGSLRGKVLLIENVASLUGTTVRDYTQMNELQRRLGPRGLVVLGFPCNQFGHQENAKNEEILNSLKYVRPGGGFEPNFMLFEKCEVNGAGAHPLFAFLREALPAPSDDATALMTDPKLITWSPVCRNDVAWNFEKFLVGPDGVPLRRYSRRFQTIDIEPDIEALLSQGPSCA

In assay [6] the target is Phospholipid hydroperoxide glutathione peroxidase GPX4 (Homo sapiens) (UniProt P36969). As to the kind of experiment: Primary qHTS Assay for Inhibitors of Recombinant Selenoprotein Glutathione Peroxidase 4 (GPX4) (AID 1845192). Further: nearly all actives have a fitted effect of over 65% in size. The conditions noted are these: outcome: dose series up to 50 µM unless noted. In outline:
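NADPH consumption followed by fluorescence at 340/450 nm, t=0 and after 15 min at room temperature. Reaction started with cumene hydroperoxide (0.5 mM final) after 30 min compound–GPX4 preincubation; final 200 nM GPX4, 100 nM GR, 1 mM GSH, 0.5 mM NADPH.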

Assay [7] concerns the target Luciferin 4-monooxygenase (Photinus pyralis) (UniProt P08659). The experiment in a line: Primary firefly luciferase (FLuc) qHTS assay for identification of artifact compounds. (AID 1845220). Further: nearly all actives have a fitted effect of over 60% in size. Put shortly: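 FLuc 10 nM; luciferin 10 uM; ATP 10 uM; Tris-acetate pH 7.6, Mg-acetate 10 mM; 15 min RT preincubation; 5 min reaction; luminescence.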
A short description of assay [8]: Primary fluorescence-based thiol-reactive (MSTI) qHTS assay for identification of artifact compounds. (AID 1845221).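 Further: thiol-reactive compounds lower the probe fluorescence signal; nearly all actives have a fitted effect of over 65% in size.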 Put shortly:
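A multi-concentration qHTS design tested compounds against 4 uM MSTI, pH 7.4 phosphate-buffered saline. Plates were protected from light for 1 h at room temperature before imaging fluorescence.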

Assay [9] in a line: Primary redox qHTS assay for identification of artifact compounds. (AID 1845223). Put shortly: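 Redox-cycling detection via DTT (250 uM final) oxidation coupled to Amplex Red (25 uM)/HRP (250 mU/mL) in HBSS. 15 min preincubation plus 30 min after DTT, room temperature. Ex/Em 525/598 nm; 4-parameter Hill fit against DMSO and 10 uM DA3003.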
The next assay concerns C33A. The experiment in a line: Primary qHTS to identify gynecologic anti-cancer compounds using libraries of approved drugs and bioactive compounds (AID 1345084). Further: nearly all actives have a fitted effect of over 55% in size. Further: potency means the concentration at half of the fitted maximal effect. Particulars: Gynecologic cancer cell panel viability, ATPlite luminescence, 48 h; series mostly up to 57.5 µM. In outline: (§1)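 ATP-based viability (ATPlite), 1,000 cells/well, 16 h pre-incubation, 48 h compound at 37 C, 5% CO2, 15 min RT before read.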

Another assay has as its system CASKI. The description is as above. Particulars: Gynecologic cancer cell panel viability, ATPlite luminescence, 48 h; series mostly up to 57.5 µM. In outline: as §1
In the next assay the test system is Es-2. Described as above. The conditions noted are these: Gynecologic cancer cell panel viability, ATPlite luminescence, 48 h; series mostly up to 57.5 µM. In outline:
as §1
(Cellular ATP, detected with luciferase, serves as a proxy for viable cell number.)

A further assay relates to Hek293T. Described as above. The conditions noted are these: Gynecologic cancer cell panel viability, ATPlite luminescence, 48 h, control line for the selectivity index; series mostly up to 57.5 µM. In outline: as §1
The subject of the next assay is Tov-21-G. Described as above. The conditions noted are these: Gynecologic cancer cell panel viability, ATPlite luminescence, 48 h; series mostly up to 57.5 µM. Put shortly: as §1
A further assay has as its system Tov112D. Described as above. The conditions noted are these: Gynecologic cancer cell panel viability, ATPlite luminescence, 48 h; series mostly up to 57.5 µM. Put shortly: as §1
Assay [10] relates to Nanoluciferase (engineered Oplophorus gracilirostris luciferase). The experiment in a line: Primary Nanoluciferase (NLuc) qHTS assay for identification of artifact compounds. (AID 1845222).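 Further: NLuc secreted into diluted conditioned medium of S16 cells.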 In outline:
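NLuc from S16 cell medium (1:55) plus test compounds, 15 min, room temperature. Luminescence after Nano-Glo (1:100) addition, 5 min.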

A further assay concerns HeLa. As to the kind of experiment: Primary qHTS to identify gynecologic anti-cancer compounds using libraries of approved drugs and bioactive compounds (AID 1345084). Further: nearly all actives have a fitted effect of over 55% in size. Further: potency means the concentration at half of the fitted maximal effect. Particulars: Gynecologic cancer cell panel viability, ATPlite luminescence, 48 h; series mostly up to 57.5 µM. Put shortly: as §1
The subject of another assay is JEG-3. The description is as above. The conditions noted are these: Gynecologic cancer cell panel viability, ATPlite luminescence, 48 h; series mostly up to 57.5 µM. In outline:
as §1

The next assay relates to OV90. Described as above. The conditions noted are these: Gynecologic cancer cell panel viability, ATPlite luminescence, 48 h; series mostly up to 57.5 µM. Put shortly: as §1
The next assay has as its system PA-1. Described as above. Particulars: Gynecologic cancer cell panel viability, ATPlite luminescence, 48 h; series mostly up to 57.5 µM. In outline: as §1

Molecules are shown by their SMILES. “And” between values parts separate entries of the source, which are not always exact repeats. Equal values may be shown once. Inconclusive results are not listed. The source made the active and inactive calls. The call rests on the fitted dose curve; in most records, active means well fitted curve in the direction sought with a large enough effect; inconclusive means small, poorly fitted or top-dose-only effect, or another doubt; inactive means no such curve, though single readings can be large; an effect the other way counts as inactive or inconclusive.

Sequence of Calcium and integrin-binding protein 1 (Homo sapiens) (Q99828 whole entry, looked up): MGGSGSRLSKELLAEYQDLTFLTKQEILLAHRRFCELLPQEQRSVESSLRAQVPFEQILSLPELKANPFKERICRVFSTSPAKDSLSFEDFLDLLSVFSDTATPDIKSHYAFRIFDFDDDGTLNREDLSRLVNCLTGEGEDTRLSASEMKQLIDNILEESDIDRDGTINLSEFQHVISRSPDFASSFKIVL
Sequence of Phospholipid hydroperoxide glutathione peroxidase GPX4 (Homo sapiens) (P36969 whole entry, looked up): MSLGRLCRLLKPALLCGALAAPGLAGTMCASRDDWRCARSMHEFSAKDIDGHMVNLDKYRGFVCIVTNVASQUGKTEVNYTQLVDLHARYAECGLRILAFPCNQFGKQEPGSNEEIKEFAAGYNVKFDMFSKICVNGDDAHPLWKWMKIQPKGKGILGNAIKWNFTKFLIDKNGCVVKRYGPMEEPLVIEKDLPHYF

On to `Cn1nccc1Nc1nccc(-c2ccn([C@H](CO)c3ccc(Cl)c(F)c3)c(=O)c2)n1`, for which the Potency entry in assay [1], in assay [5], in [6], in assay [7], in assay [8] and in [9] was “inactive” in each case. Besides, the Potency result in the assay with C33A, in the assay with CASKI, in the assay with Es-2, in the assay with Hek293T, in the assay on Tov-21-G and with Tov112D was “inactive” throughout. Besides, the result in [2] was inactive. Moreover, the Potency is 7.28 µM (active) and 7.42 µM (active) in assay [3]; 10.3 µM (active) and 8.33 µM (active) in [4].
On to `OCC(CO)(CO)NCC(O)Cn1c2ccc(Cl)cc2c2cc(Cl)ccc21` (stereo not drawn), for which the Potency entry in assay [1], in assay [5], in [6], in assay [7], in assay [8] and in assay [10] was “inactive” throughout. Moreover, the Potency entry in the assay with C33A, in the assay on CASKI, in the assay on Es-2, in the assay on HeLa, in the assay on Hek293T and with JEG-3 was “inactive” in each case. Moreover, the Potency entry in the assay with OV90, in the assay with PA-1, in the assay with Tov-21-G and in the assay with Tov112D was “inactive” each time. Besides, in assay [2], the result was inactive. Also, the Potency in assay [3] and in assay [4] was 20.5 µM (active) throughout.
For `CC(=O)N1c2ccc(-c3ccc(C(=O)O)cc3)cc2C(Nc2ccc(Cl)cc2)CC1C` (stereo not drawn), the Potency in assay [1] was 8.91 µM (active); in assay [3] it was 0.0325 µM (active); in assay [4], 0.0205 µM (active); in the assay with Tov-21-G, 2.24 µM (active). Further, in assay [2], the result was inactive. Moreover, the Potency entry (in assay [6]; in assay [7]; in assay [8]; in [10]; in the assay on C33A; in the assay with Hek293T) was “inactive” in each case.
For the compound `COc1cc2ncnc(Oc3cccc(NC(=O)Nc4cc(C(C)(C)C(F)(F)F)on4)c3)c2cc1OC`, the Potency entry in assay [1], in [5], in [6], in assay [7], in [8] and in assay [10] was “inactive” each time. Moreover, the Potency result with C33A, with CASKI, with Es-2, in the assay on HeLa, with Hek293T and in the assay on JEG-3 was “inactive” in each case. Also, the Potency result with OV90, in the assay on PA-1, in the assay on Tov-21-G and in the assay on Tov112D was “inactive” each time. In assay [2], the outcome was inactive.
`Cn1c(NC[C@@H](N)Cc2ccccc2)nc(-c2ccncc2)c(-c2ccc3ccccc3c2)c1=O`: the Potency result in assay [1], in assay [6], in assay [7], in assay [8], in assay [10] and in assay [9] was “inactive” throughout. In addition, the Potency entry in the assay on C33A, in the assay with CASKI, with Es-2, in the assay on HeLa, in the assay with Hek293T and in the assay on JEG-3 was “inactive” each time. Besides, the Potency result in the assay with OV90, in the assay on PA-1, with Tov-21-G and in the assay with Tov112D was “inactive” each time. For the same compound, the outcome in [2] was inactive. Moreover, the Potency is 18.6 µM (active) in assay [3] and 26.3 µM (active) in [4].
For the compound `CCCCn1ccc(N2CCC(c3ccccc3)CC2)c(Cl)c1=O`, the result in assay [2] was inactive. Besides, the Potency was 23 µM (active) in assay [3]; 18.3 µM (active) in assay [4]; 28.2 µM (active) in the assay with Es-2; 31.6 µM (active) in the assay with Hek293T; 25.1 µM (active) with PA-1; 28.2 µM (active) in the assay on Tov-21-G. Besides, the Potency result in assay [5], in [6], in [8] and in assay [10] was “inactive” in each case.
Turning to `CC/C(=C(\c1ccc(O)cc1)c1ccc(OCCNC)cc1)c1ccccc1`, the Potency entry in assay [1], in [5], in assay [6], in assay [7], in assay [8] and in [9] was “inactive” throughout. The Potency entry with C33A, with CASKI, in the assay with Es-2, in the assay on HeLa, with Hek293T and with JEG-3 was “inactive” throughout. Also, the Potency entry in the assay on OV90, with PA-1, with Tov-21-G and in the assay on Tov112D was “inactive” each time.
